HCV inhibitor – HCV inhibition | 3.4% of 340,000 active | AID 651820 | Potency, µM (highest dose often 41.8 µM), inactives show top-dose activity change, negative = inhibition, hits mostly inhibitors | Huh7.5.1 HCVcc-Cre infection, luciferase reporter, 44 h; note: potency is the fitted concentration of half-maximal effect
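Cells seeded at 1,000/well and cultured 4 h, then compounds added followed by HCVcc-Cre virus (~0.5 moi). After 44 h further culture, luciferase substrate was added, plates held 15 min at room temperature, and luminescence read for 15 sec.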
HCMV antiviral – inhibitors of human cytomegalovirus; HFF cells, HCMV-luciferase reporter, 72 h; hits give low values; activity change, negative = inhibition, % at 57.5 µM; 4.5% of 410,000 active; AID 1259415; in the data active = activity change below about -60%; inconclusive = no clear call, values can overlap the other calls; inactive = above about -39%
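Cell-based, HFFs, 1000 cells/well, 16 h 37C; cpds in DMSO + HCMV-luc, MOI 1 PFU/cell; 72 h 37C; OneGlo luminescence after 5 min RT; norm. to buffer vs Salinomycin 10uM.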
Pf growth 48h – inhibits P. falciparum growth in the first generation, 48 h | 5.9% of 310,000 active | P. falciparum luciferase growth in erythrocytes, 48 h | Potency, µM (doses to about 28.7 µM), inactives show at the top dose activity change, negative = inhibition, actives largely listed as inhibitors | AID 504832; note: potency is the fitted concentration of half-maximal effect
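In quantitative HTS format, infected erythrocytes bearing luciferase-reporter parasites were treated for a single generation at 37 C. Luminescence after adding detection reagent served as the growth measure.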
Pf growth 96h – P. falciparum growth inhibition at 96 hour, primary screen for plastid delayed-death inhibitors. P. falciparum luciferase reporter growth, 96 h. 6.9% of 320,000 active. AID 504834. Potency, µM (doses to about 28.7 µM), for inactives: at the highest dose activity change, negative = inhibition, most hits filed as inhibitors; note: potency is the fitted concentration of half-maximal effect
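Readout is luminescence from an integrated firefly luciferase in P. falciparum. Red cells, 2% hematocrit and 0.05% parasitemia final, were cultured with compound through two parasite generations (96 hours) at 37 C, 5% CO2.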
The depositor's hits bear a star; ? = inconclusive; / = not tested or not shown. In the library only some 13% were active in any assay of this set; here they are far more common. Unless noted, calls come from the whole dose curve; as a rule, active = well fitted inhibition curve with a large enough effect; inconclusive = small, poorly fitted or top-dose-only effect, or another doubt; inactive = no such curve, though single readings can be large or run the other way. % is set by controls: 0 for no effect and ±100 for the full control effect.

SMILES	HCV inhibitor	HCMV antiviral	Pf growth 48h	Pf growth 96h
COc1ccc(-c2ccc3c(c2)c(-c2cccs2)c(-c2cc(OC)cc(OC)c2)n3C)cc1	-3%	-5	2.6µM*	?
Cc1cc2oc(=O)c(CC(=O)NCCc3ccccc3F)c(C)c2c2occ(C(C)(C)C)c12	/	-36	/	/
CS(=O)(=O)N1CCC(N2CCN(Cc3ccccc3)C(=O)C2=O)CC1	/	-3	/	/
CCn1nnc2cc(C(=O)Nc3cccc(Cl)c3C)ccc21	/	16	/	/
CCOC(=O)/C(C#N)=C1/C=C(C)NC(c2ccccc2O)=N1	?	-103*	?	15%
Cn1c(=O)c2c(nc(CN3CCc4ccccc4C3)n2Cc2cccc(Cl)c2)n(C)c1=O	?	-27	3.3µM*	1.9µM*
CN(C(=O)c1ccccc1)C1c2c(ccc3ccccc23)OCC1CO (centres undefined)	0%	?	?	24%
CCCCNC(=O)C(NC(=O)c1cnccn1)C(=O)c1ccccc1 (centres undefined)	/	-25	/	/
CCOC(=O)c1c(CSc2ccccc2)n(C)c2ccc(O)c(CN3CCN(C)CC3)c12	-27%	?	?	?
Cc1cc(C)nc(N2CCN(c3ccc(F)cc3)CC2)n1	10µM*	-24	?	78%
Cc1cccc(S(=O)(=O)Nc2ccc(-c3cn4ccccc4n3)cc2)c1	9%	-3	48%	?
COC(=O)c1c(NC(=O)CC2SC(N)=NC2=O)sc2c1CCC(C)C2 (centres undefined)	?	-34	5%	3.7µM*
COc1cc(C(CC(=O)Nc2ccc(C)c(F)c2)N2Cc3ccccc3C2=O)cc(OC)c1OC (centres undefined)	/	-2	/	/
CC1(c2nnc(-c3ccccc3)o2)CC(c2cccc(Cl)c2)=NO1 (centres undefined)	?	-3	45%	70%
Cc1cc(NC(=O)Nc2ccc3c(ccn3C)c2)sn1	0.56µM*	-5	/	/
CN(C)S(=O)(=O)c1ccc(N2CCN(S(=O)(=O)c3ccc(F)cc3)CC2)c(Cl)c1	?	12	7.4µM*	8.3µM*
COc1ccc2ncc3c(-c4ccc(C)c(C)c4)nn(CC(=O)Nc4ccccc4)c3c2c1	/	-92*	/	/
CCCN1CCN(CCCNC(=O)CN2C(=O)c3cccnc3Oc3ccc(C)cc32)CC1	4%	-32	1%	3%
CCN1CCN(Cc2nc3cc(NC(=O)c4ccccc4[N+](=O)[O-])ccc3n2CC)CC1	/	-29	/	/
S=C1NCN(Cc2ccco2)CN1CCc1ccccc1	3%	49	?	8.3µM*
COc1ccc(C(C)=O)cc1CSc1nc2cc(C(=O)O)ccc2c(=O)n1Cc1ccccc1	33%	12	-1%	-32%
CCC(=O)N1c2ccccc2CC1C(=O)NCCc1cc(OC)c(OC)c(OC)c1 (centres undefined)	/	40	/	/
COc1ccccc1NC(=O)CSc1nc2c(oc3ccccc32)c(=O)n1-c1ccc(C)cc1	/	11	/	/
CCN(CC)CCCn1c2c(c(SCC(=O)Nc3ccc4c(c3)OCCO4)nc1=O)CCC2	-23%	-20	-3%	?
CCOc1cc(/C=C2/C(=O)ON=C2C)ccc1OCc1ccc(F)cc1	?	-97*	41%	68%
SMILES	HCV inhibitor	HCMV antiviral	Pf growth 48h	Pf growth 96h
Cc1oc(-c2ccccc2F)nc1CS(=O)(=O)CC(=O)NCCc1ccc(Cl)cc1	/	-24	/	/
COc1cc(CN(C(=O)COc2ccc(F)cc2)c2ccccn2)cc(OC)c1OC	/	-3	/	/
COc1ccc(-c2ccc3c(N)c(C(=O)Nc4cccc(C)c4)sc3n2)cc1	/	-33	/	/
COc1ccc(-c2cn3cc(C(=O)NN)ccc3n2)cc1	3%	-21	187%	4.7µM*
COc1ccc(CC(=O)Nc2cc(S(=O)(=O)N3CCCCC3)ccc2C)cc1OC	10µM*	-69*	?	-20%
COc1ccc(OC)c(CCNC(=O)c2ccc3c(c2)N(Cc2ccccc2)CCS3)c1	?	-34	?	13µM*
CC(=O)Oc1ccc(-c2csc(Nc3ccc(Cl)cn3)n2)cc1	11µM*	-8	-4%	11%
CCc1nn(C(C)C(=O)NCCN2CCCCCC2)c(=O)c2cc3occc3n12 (centres undefined)	?	-19	-5%	-27%
O=C(c1ccc2c(=O)n3c(nc2c1)CCC3)N1CCN(S(=O)(=O)c2cccc(F)c2)CC1	5%	-16	12µM*	?
CCOc1ccccc1-n1nnc(S(=O)(=O)c2ccc(C)cc2)c1N	/	-27	/	/
Oc1c(C(c2ccccc2Cl)N2CCC(O)CC2)sc2nc(-c3ccco3)nn12 (centres undefined)	/	16	/	/
Cc1nc2c(cc1NC(=O)c1ccccc1)nc(C)n2Cc1ccccc1	5%	-13	-19%	12µM*
CCCCCCn1c(N2CCN(c3ccccc3)CC2)nc2c1c(=O)[nH]c(=O)n2C	-5%	7	8.3µM*	15µM*
CCCn1c2ccccc2c2cnn(CC(=O)Nc3cccc(C(=O)OCC)c3)c(=O)c21	/	-37	/	/
CC(C)OCCCN1C=C2C(=O)C(C)(OC(=O)CCc3ccccc3)C(=O)C=C2C=C1c1ccc(C#N)cc1 (centres undefined)	-11%	2	10µM*	?
CCC(C)c1ccc(C(CC)NC(=O)C2CCCO2)cc1 (centres undefined)	10µM*	-37	?	73%
CN(CCOc1ccc(Cl)cc1)C(=O)c1ccccc1SCC(=O)N1CCCC1	10µM*	?	?	?
COc1cc(C(=O)Oc2cccc(Nc3ncnc4ccccc34)c2)cc(OC)c1OC	25µM*	-70*	?	0%
O=C(Cc1ccccc1F)Nc1nc(-c2ccc(F)cc2)cs1	-11%	-14	36%	53%
CCOc1ccc(NC(=O)c2cc3c(s2)-c2ccccc2OC3)cc1	/	-27	/	/
COc1cccc(C2CC(c3cccs3)=NN2C(=O)CSC2=NN3CCCC(=O)N=C3S2)c1OC (centres undefined)	3%	16	7.4µM*	0.47µM*
c1ccc(CNCCNCc2ccccc2)cc1	/	10	-7%	?
Cc1ccc(C)c(Cn2cc(CCC(=O)NC3CCCCC3)c3ccccc32)c1	/	-28	/	/
COc1ccc(C(=O)Nc2ccc(NC(C)=O)cc2)cc1S(=O)(=O)N(C)Cc1ccccc1	?	0	?	4.7µM*
C=Cc1cccc(NC(=O)c2ccc(NC(=O)c3ccco3)cc2)c1	11µM*	?	-5%	1.5µM*
COc1ccc(F)cc1S(=O)(=O)Nc1ccc2c(c1)CCCN2C(=O)c1cccs1	/	-75*	/	/
O=C(N[C@@H](Cc1ccccc1)c1nc2ccccc2[nH]1)c1ccc([N+](=O)[O-])cc1	/	-3	/	/
